Drawing on PubChem BioAssay AID1987 (The Scripps Research Institute Molecular Screening Center, 2009), this text covers inhibition for 58 compounds.

Molecules are shown by their SMILES. Out of some 320,000 compounds screened, about 560 (0.17%) were called active.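 How the source made its calls: active means inhibition above the campaign's mean inhibition across all tested compounds plus 3 SD (cut at about 9.5% in these data); inactive means the rest.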 Many of the other results were omitted from the sample, so actives are more common in it than they were.

In the test the target is Serine/threonine-protein phosphatase 5 (Homo sapiens) (UniProt P53041). Put plainly: inhibition of human PP5 catalytic activity – biochemical, fluorescence, primary screen (AID 1987).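 Further: 0% = DMSO only and 100% = 100 µM cantharidin control.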 As to conditions: purified PP5c, OMFP substrate fluorescence; at 6.7 µM; active compounds read high.
Sequence of Serine/threonine-protein phosphatase 5 (Homo sapiens) (P53041 whole entry, looked up): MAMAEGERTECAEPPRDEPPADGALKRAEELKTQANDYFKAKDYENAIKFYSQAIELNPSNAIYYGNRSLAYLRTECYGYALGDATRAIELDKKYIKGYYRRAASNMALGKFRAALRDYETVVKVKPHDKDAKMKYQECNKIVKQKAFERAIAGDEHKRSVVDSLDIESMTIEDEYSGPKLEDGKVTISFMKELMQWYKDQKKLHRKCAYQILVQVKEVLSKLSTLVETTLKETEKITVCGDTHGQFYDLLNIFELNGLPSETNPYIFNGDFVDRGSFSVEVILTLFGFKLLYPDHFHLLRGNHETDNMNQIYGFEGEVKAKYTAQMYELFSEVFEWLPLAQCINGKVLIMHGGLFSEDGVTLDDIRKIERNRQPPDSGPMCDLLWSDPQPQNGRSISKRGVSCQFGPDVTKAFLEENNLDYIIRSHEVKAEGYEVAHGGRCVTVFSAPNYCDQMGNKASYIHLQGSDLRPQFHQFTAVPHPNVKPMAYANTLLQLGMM
What is called inhibition is the relative decrease from the control value, in per cent. Regarding `O=C1[C@H]2[C@@H](c3ccc(Cl)cc3)N3C(=O)N(c4cccc(F)c4)C(=O)[C@@]3(Cc3ccccc3)[C@H]2C(=O)N1C1CCCCC1`, the inhibition was 2.69% (inactive). `c1ccc(C[C@H]2CNCCN2CCC23CC4CC(CC(C4)C2)C3)cc1`: the inhibition was 1.23% (inactive). As for `O=S1(=O)N=C(N(CCO)/N=C/c2ccccc2F)c2ccccc21`, the inhibition is -2.75% (inactive). Take `CCCN(CCC)S(=O)(=O)c1ccc(C(=O)N2CC3CCC(CC3)C2)cc1`: the inhibition is 2.42% (inactive). The result for `O=c1[nH]c(-c2ccccc2)c(-c2ccccc2)[nH]1` reads 0.4% (inactive); that for `COc1ccc(OC)c(C(=O)c2ccc(Cl)cc2)c1`, 1.9% (inactive); that for `Cc1cccc(CCNC(=O)Cn2ncc3c([nH]c4ccc(C)cc43)c2=O)c1`, -2.46% (inactive). `O=[N+]([O-])c1cc([N+](=O)[O-])c2cccnc2c1O`: the inhibition was 2% (inactive). The same measure for `O=C(Nc1ccccc1F)C1C2C=CC3(O2)C1C(=O)N(c1cccnc1)C3C(=O)NC1CCCCC1` (stereo not drawn): 2.73% (inactive); for `CC1CCCC(C)N1C(=O)COC(=O)COc1ccccc1C#N` (stereo not drawn): -0.87% (inactive).

As for `COc1cccc(OCc2nnc3n2N=C(c2ccccc2)C(CC(=O)O)S3)c1` (stereo not drawn), the inhibition was -0.47% (inactive). Regarding `CCOC(=O)C1=C(CC)OC(N)=C(C#N)C1c1ccc(F)cc1F` (stereo not drawn), the inhibition was -1.28% (inactive). The result for `O=C(O)c1cccc2c1C(=O)N(C1CCCCC1)C2` reads 1.97% (inactive); that for `CC(C)CN(C(=O)Cn1c(=O)cnc2ccccc21)C1CCS(=O)(=O)C1` (stereo not drawn), -1.01% (inactive). The result for `Cn1ccnc1SCC(=O)Nc1ccc2c(c1)OCCO2` reads 2.87% (inactive); that for `CN(C)c1nc(N)nc(CSc2ccccn2)n1`, 1.71% (inactive); that for `COc1ccc(/C=C2\SC(=S)N(CCCC(=O)NC3CCCC3)C2=O)cc1OC`, -4.92% (inactive). `CC1(OC(=O)C2CCCC2)C(=O)C=C2C=C(c3ccc(C#N)cc3)OC=C2C1=O` (stereo not drawn): the inhibition is -1.54% (inactive). On to `C=C(C)CNc1cc(S(=O)(=O)N2CCOCC2)ccc1Oc1ccccc1`, for which the inhibition is 4.3% (inactive). With `Cc1cccc(NC(=O)c2cccc(C(=O)Nc3cccc(C)c3C)n2)c1C`, the inhibition was -0.92% (inactive).

With `COC(=O)CCCC1=CC2=CC(=O)C(C)(OC(=O)c3cccs3)C(=O)C2=CN1CC1CC1` (stereo not drawn), the inhibition was 5.3% (inactive). The result for `CC(C)c1cc(CN2CCOCC2)cc(C(C)C)c1O` reads 1.58% (inactive); that for `CN(C(=O)CN1C(=O)/C(=C/c2ccc(Cl)cc2)SC1=S)C1CCS(=O)(=O)C1` (stereo not drawn), 2.22% (inactive); that for `Cc1ccc(-n2nc(-c3ccco3)cc2C(=O)NCc2cccnc2)cc1`, 2.97% (inactive). The result for `COc1ccc(NC(=O)C2C3CCC(O3)C2C(=O)O)cc1OC` (stereo not drawn) reads 76.2% (active); that for `CC1CCCCC1NC(=O)C1CCCN1S(=O)(=O)c1cccc2nsnc12` (stereo not drawn), -5.55% (inactive); that for `CC1(c2cccc([N+](=O)[O-])c2)CC(C)(C)N(C(=O)c2ccccc2)c2ccccc21` (stereo not drawn), 3.32% (inactive).

In the case of `COc1ccc(S(=O)(=O)N2CCOCC2)cc1NC(=O)CC1CC2CCC1C2` (stereo not drawn), the inhibition is -2.65% (inactive). For the compound `O=C(Nc1ccccc1)C1CC(=O)n2c(nc3ccccc32)N1` (stereo not drawn), the inhibition is -0.67% (inactive). In the case of `O=C(NN1C(=O)C2C3C=CC(O3)C2C1=O)c1ccncc1` (stereo not drawn), the inhibition was -0.72% (inactive). Take `O=C(NCCCN1CCOCC1)c1ccc2c(c1)N(Cc1cccc(F)c1)C(=O)c1ccccc1S2`: the inhibition is -0.03% (inactive). Turning to `C/C(N)=C(/C#N)C(=O)COC(=O)c1cc(-c2ccc(C)cc2)nc2ccccc12`, the inhibition was 3.74% (inactive). The same measure for `Cc1cc(C(=O)COc2ccc(Br)cc2F)c(C)n1C1CC1`: -1.78% (inactive); for `CCOC(=O)Nc1ccc2c(c1)N(C(=O)CCN1CCN(CCO)CC1)c1ccccc1CC2`: 2.46% (inactive); for `CN(CC(=O)NCc1ccc(Cl)cc1)S(=O)(=O)c1cccs1`: 3.27% (inactive). Turning to `Cc1ccc(N2CC(C(=O)N3CCC4(CC3)CC(=O)c3ccccc3O4)CC2=O)cc1C` (stereo not drawn), the inhibition was -1.86% (inactive). The same measure for `O=C(NCCCN1CCCCCC1)C1CC(=O)N(C2CCCC2)C1` (stereo not drawn): 0.05% (inactive); for `Cc1cccc(N(C)C(=O)CN2C(=O)COc3ccc(S(=O)(=O)N4CCCCCC4)cc32)c1`: 5.32% (inactive). The same measure for `CC(C)(C)C(=O)NNC(=O)c1ccc(Oc2cc(Cl)cc(Cl)c2)o1`: -2.8% (inactive); for `C=CCOc1ccc(/C=C/C(=O)OCC(=O)NCC2CCCO2)cc1` (stereo not drawn): -0.48% (inactive). The result for `Cc1ccc(Cn2c(C)c3cnn(CC(=O)NCc4ccccn4)c(=O)c3c2C)cc1` reads -1.29% (inactive); that for `COCC1CCN(C(=O)c2ccc3oc(Cc4ccccc4)nc3c2)C1` (stereo not drawn), 2.88% (inactive).

`O=C1C(C=NCC2CCCO2)=C(O)c2ccccc21` (stereo not drawn): the inhibition was 2.92% (inactive).

In the case of `C=CCc1ccccc1OCC(O)CN1CCN(CCO)CC1` (stereo not drawn), the inhibition is 0.89% (inactive).

On to `COc1ccccc1NC(=O)COC(=O)COc1ccccc1F`, for which the inhibition was 2.17% (inactive).

As to `O=C(CCn1nnnc1CN1CCOCC1)N1CCC(c2ccccc2Cl)C1` (stereo not drawn), the inhibition was 0.07% (inactive). Take `Nc1nnc(SCC(=O)NCC(=O)Nc2ccc(F)c(F)c2F)s1`: the inhibition was -0.64% (inactive). Regarding `Nc1ccc(C(=O)Nc2ccccc2N)cc1`, the inhibition was -0.77% (inactive). The result for `CC(C)Cn1cnc2c1c(=O)n(CC(=O)NN)c(=O)n2Cc1ccccc1` reads 1.33% (inactive); that for `O=c1ccc2c(-c3ccccc3S(=O)(=O)O)c3ccc(O)c(O)c3oc-2c1O`, 9.92% (active); that for `COc1ccc(OC)c(C(=O)c2coc3ccc(OC)cc23)c1`, 3.44% (inactive).

With `COC(=O)c1ccccc1NC(=O)CSc1n[nH]c(-c2ccncc2)n1`, the inhibition is 2.98% (inactive). Turning to `CC(C)(C)c1cc[n+](-c2[nH]c(=O)sc2/C=N/N=C(\[O-])c2ccccc2)cc1`, the inhibition is -0.11% (inactive).

For `Cn1c(CC(=O)Nc2ccc(F)cc2)nnc1SCC(=O)NC1CCCCC1`, the inhibition is 1.34% (inactive). On to `O=C(O)CCc1nc2cc(Cl)ccc2n(Cc2ccccc2)c1=O`, for which the inhibition is -2.07% (inactive). The same measure for `CCc1nnc(NC(=O)c2cc(S(=O)(=O)N3CCCCC3)ccc2C)s1`: 3.35% (inactive); for `COc1ccc(CCNC(=S)NC(=O)/C=C/c2ccc(C)cc2)cc1OC`: 1.62% (inactive). For the compound `Nc1nnc(SCC(=O)OCc2ccc(Cl)c(Cl)c2)s1`, the inhibition was 1.15% (inactive).
